Experimental data published in PubChem BioAssay.
Activity calls are given as the source filed them. Unless noted, how the calls were made is not given here.

What was measured:
[1] = A549 cell viability effects, profiling panel, calcein-AM fluorescence, 48 h, basal (AID 1162); settings: higher = more signal; further: test concentration not given here
[2] = adipocyte viability effects, profiling panel, cell-based, 3T3-L1 adipocytes, calcein-AM fluorescence, 48 h, basal (AID 1163); settings: 3T3-L1 adipocytes viability, higher = more signal; further: test concentration not given here
[3] = HepG2 cell viability effects, profiling panel, calcein-AM fluorescence, 48 h, basal (AID 1164); settings: higher = more signal; further: test concentration not given here
[4] = MM1S cell viability effects, profiling panel, calcein-AM fluorescence, 48 h, basal (AID 1165); settings: higher = more signal;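 further: viability of MM1S multiple myeloma cells under basal unstimulated conditions; test concentration not given here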
[5] = basal RPMI8226 viability, no added stimulus, profiling panel, cell-based, calcein-AM fluorescence, 48 h, PK04 Diversity Set (AID 1166); settings: RPMI8226 myeloma viability, higher = more signal;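 further: cells grown under basal conditions without added stimulus; test concentration not given here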
[6] = basal HepG2 mitochondrial membrane potential changes, profiling panel, cell-based, JC-1 fluorescence, 24 h, 100 nL compound (AID 1167); settings: higher = more signal; further: test concentration not given here
[7] = basal 3T3-L1 adipocyte mitochondrial potential changes, profiling panel, cell-based, JC-1 fluorescence, 3T3-L1 adipocytes, 24 h, 100 nL compound (AID 1168); settings: JC-1 mitochondrial fluorescence, higher = more signal, called active from +8 up or from −8 down; further: test concentration not given here
[8] = basal RPMI8226 mitochondrial membrane potential changes, profiling panel, cell-based, JC-1 fluorescence, 24 h, 100 nL compound (AID 1169); settings: RPMI8226 myeloma, JC-1 mitochondrial potential fluorescence, higher = more signal; further: test concentration not given here
[9] = basal MM1S mitochondrial membrane potential changes, profiling panel, cell-based, JC-1 fluorescence, 24 h, 100 nL compound (AID 1170); settings: higher = more signal; further: test concentration not given here
[10] = A549 lung cancer cell viability effects, profiling panel, resazurin fluorescence, 24 h, PK04 Diversity Set (AID 1171); settings: higher = more signal, called active from +8 up or from −8 down; further: test concentration not given here
[11] = HepG2 liver cancer cell viability effects, profiling panel, resazurin fluorescence, 24 h, PK04 Diversity Set (AID 1172); settings: higher = more signal; further: test concentration not given here
[12] = basal S. cerevisiae growth modulation, no modifier, primary screen, OD600, strain BY4716, 24 h, basal condition (AID 1173); settings: OD600, 24 h, higher = more signal, called active from +8 up or from −8 down
[13] = MM1S myeloma cell viability, profiling panel, resazurin fluorescence, basal, 24 h, PK04 Diversity Set (AID 1174); settings: higher = more signal, called active from +8 up or from −8 down;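 further: MM1S multiple myeloma cell line; test concentration not given here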
[14] = target: Dihydroorotate dehydrogenase (quinone), mitochondrial (Plasmodium falciparum (isolate 3D7)) (UniProt Q08210); experiment: PfDHODH enzyme inhibitors, primary screen, biochemical, C-terminal His tag, absorbance 600 nm (AID 1175); settings: DCIP absorbance 600 nm, higher = more signal, called active from +8 up or from −8 down;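 further: recombinant parasite enzyme with a five histidine tag at its C terminus; test concentration not given here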
[15] = P. aeruginosa biofilm formation inhibitors, primary screen, strain PAO1, LB-PBS medium, absorbance 600 nm (AID 1176); further: test concentration not given here; settings: P. aeruginosa PAO1 growth/biofilm, A600, 12 h; higher = more signal
[16] = S. cerevisiae RM11-1a growth modifiers, primary screen, strain RM11-1a, OD600, basal, 24 h (AID 1177); settings: OD600, 24 h, higher = more signal, called active from +8 up or from −8 down;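 further: cultures grown under basal conditions with no added stressor; test concentration not given here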
[17] = E. coli acrAB mutant growth effects, primary screen, E. coli filamentation inducers, strain DRC39, OD650, 24 h (AID 1178); settings: higher = more signal, called active from +8 up or from −8 down;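 further: growth measured as culture turbidity by optical density at 650 nm; test concentration not given here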
[18] = E. coli acrAB mutant growth effects, primary screen, E. coli filamentation inducers, strain DRC39, OD650, 48 h (AID 1179);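 further: screen aims at cell division blockers that make cells filament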; settings: E. coli DRC39 delta-acrAB growth, higher = more signal, called active from +8 up or from −8 down
[19] = RPMI8226 myeloma cell viability, profiling panel, resazurin fluorescence, basal, 24 h, PK04 Diversity Set (AID 1180); settings: higher = more signal;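 further: RPMI8826 multiple myeloma cell line at 5000 cells per well; test concentration not given here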
[20] = target: E3 ubiquitin-protein ligase XIAP (Homo sapiens) (UniProt P98170); experiment: XIAP binders, primary screen, biophysical, small-molecule microarray, fluorescence 635 nm (AID 1181); settings: small-molecule microarray binding, higher = more signal;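 further: score merges 667 nm emission and signal to noise over triplicate slides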
Sequence of E3 ubiquitin-protein ligase XIAP (Homo sapiens) (P98170 whole entry, looked up): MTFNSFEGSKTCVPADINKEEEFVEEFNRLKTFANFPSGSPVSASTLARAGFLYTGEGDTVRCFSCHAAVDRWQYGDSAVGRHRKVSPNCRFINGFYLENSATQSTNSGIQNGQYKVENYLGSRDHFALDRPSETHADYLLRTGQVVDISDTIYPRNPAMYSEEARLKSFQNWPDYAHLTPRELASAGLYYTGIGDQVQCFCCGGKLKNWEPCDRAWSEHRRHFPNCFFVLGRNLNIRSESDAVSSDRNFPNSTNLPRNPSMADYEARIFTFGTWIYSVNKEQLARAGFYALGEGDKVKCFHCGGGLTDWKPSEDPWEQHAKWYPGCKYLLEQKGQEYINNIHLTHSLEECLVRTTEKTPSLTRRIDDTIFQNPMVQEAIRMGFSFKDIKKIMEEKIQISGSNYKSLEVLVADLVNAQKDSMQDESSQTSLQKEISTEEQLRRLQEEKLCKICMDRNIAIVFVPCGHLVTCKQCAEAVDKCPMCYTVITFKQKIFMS

Sequence of Dihydroorotate dehydrogenase (quinone), mitochondrial (Plasmodium falciparum (isolate 3D7)) (Q08210 whole entry, looked up): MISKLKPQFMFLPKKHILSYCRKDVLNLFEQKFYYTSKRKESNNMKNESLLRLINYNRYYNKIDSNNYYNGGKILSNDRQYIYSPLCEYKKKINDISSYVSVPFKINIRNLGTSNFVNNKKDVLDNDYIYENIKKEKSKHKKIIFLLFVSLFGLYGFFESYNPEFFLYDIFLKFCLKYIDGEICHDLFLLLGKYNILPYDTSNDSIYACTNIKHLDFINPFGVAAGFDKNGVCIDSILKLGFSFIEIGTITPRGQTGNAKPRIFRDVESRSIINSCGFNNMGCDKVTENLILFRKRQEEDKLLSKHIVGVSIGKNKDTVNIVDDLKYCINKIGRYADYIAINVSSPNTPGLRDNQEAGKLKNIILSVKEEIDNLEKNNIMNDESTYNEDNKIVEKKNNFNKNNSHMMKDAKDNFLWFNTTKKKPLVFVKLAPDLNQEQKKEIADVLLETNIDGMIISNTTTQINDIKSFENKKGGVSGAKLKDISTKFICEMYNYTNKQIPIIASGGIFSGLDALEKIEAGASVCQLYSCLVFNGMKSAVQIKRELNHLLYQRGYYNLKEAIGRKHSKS

SMILES	z-score [1]	z-score [2]	z-score [3]	z-score [4]	z-score [5]	z-score [6]	z-score [7]	z-score [8]	z-score [9]	z-score [10]	z-score [11]	z-score [12]	z-score [13]	composite z-score [14]	z-score [15]	z-score [16]	z-score [17]	z-score [18]	z-score [19]	composite z-score [20]
CC[C@@H]1C=C(C(=O)O)[C@H](c2cccc3ccccc23)N1S(=O)(=O)c1ccc(C)cc1	-1.17	-0.101	0.338	-0.585	-0.392	-0.384	0.291 (inactive)	1.17	-1.16	-0.376 (inactive)	-0.359	0.518 (inactive)	-0.653 (inactive)	0.859 (inactive)	0.546 (inactive)	-0.43 (inactive)	-0.624 (inactive)	0.225 (inactive)	-1	-0.359
O=C1[C@@]23C=C(Br)[C@H](C[C@@H]2COC3)[C@]12CO2	-0.186	-0.959	-1.1	-3.17	-2.02	-2.21	-1.42 (inactive)	-1.3	-2.19	-0.453 (inactive)	-0.845	-10.2 (active)	-0.874 (inactive)	-1.91 (inactive)	0.732 (inactive)	-0.384 (inactive)	-0.0135 (inactive)	-0.0637 (inactive)	-0.741	-0.105
C[C@H]1C2[C@H](Cc3ccccc3)NC(=O)[C@]23C(=O)NCC(=O)N2CCC[C@H]2C(=O)NC/C=C/CCC/C=C/C3[C@@H]2O[C@]12C (stereo not given in full)	0.776	1.42	-0.39	-0.37	-0.682	0.624	0.244 (inactive)	-0.877	1.41	-1.46 (inactive)	-1.11	-1.17 (inactive)	-0.111 (inactive)	-0.0305 (inactive)	-0.578 (inactive)	-0.0879 (inactive)	1.2 (inactive)	0.601 (inactive)	0.277	-0.152
CCCCN1CC=CC23O[C@@H]4/C=C\CCCOC(=O)C4[C@H]2C(=O)N(CCCO)[C@@H]3C1=O (stereo not given in full)	-0.609	0.803	0.186	-0.614	-0.568	-0.795	1.19 (inactive)	0.16	0.597	0.216 (inactive)	0.426	0.129 (inactive)	0.31 (inactive)	0.119 (inactive)	0.55 (inactive)	-1.39 (inactive)	-0.0564 (inactive)	-0.314 (inactive)	0.309	-0.31
CC(C)(C)OC(=O)CC[C@]1(C(=O)NCCN2CCOCC2)COC(c2ccc(OCCCO)cc2)=N1	0.263	-0.555	0.854	-0.61	0.512	0.0561	0.588 (inactive)	0.212	-0.699	0.412 (inactive)	0.0093	0.321 (inactive)	0.382 (inactive)	0.731 (inactive)	-0.525 (inactive)	0.345 (inactive)	0.119 (inactive)	1.18 (inactive)	0.513	-0.0118
Cc1ccc(/C=C/C=O)cc1	0.572	-0.106	0.935	0.858	0.532	1.34	-0.111 (inactive)	-0.758	0.427	-0.64 (inactive)	-0.466	-1.75 (inactive)	-0.509 (inactive)	-0.962 (inactive)	-0.64 (inactive)	0.213 (inactive)	0.562 (inactive)	0.386 (inactive)	0.812	-0.214
Cc1ccc(S[C@]2(C(=O)O)CC(=O)N(C(C)C)[C@@H]2c2ccc(CO)cc2)cc1	0.716	1.07	1.19	0.266	0.535	1.36	-0.285 (inactive)	0.00862	-0.317	-0.831 (inactive)	0.0469	-1.45 (inactive)	0.359 (inactive)	-0.896 (inactive)	1.02 (inactive)	-1.33 (inactive)	1.44 (inactive)	1.93 (inactive)	0.376	-0.0962
CC(C)[Si](C#CCCCC#N)(Oc1ccccc1Br)C(C)C	0.551	-0.924	0.235	-0.887	-0.181	-0.247	-0.183 (inactive)	-0.756	0.2	-0.0106 (inactive)	-0.192	-3.82 (inactive)	0.456 (inactive)	0.0781 (inactive)	0.313 (inactive)	-0.218 (inactive)	-0.9 (inactive)	-0.832 (inactive)	-0.193	-0.0525
CC(=CC1CCCCC1)[C@@H](NC(=O)c1cccnc1)c1ccc(-c2ccccc2)cc1	-1.3	-0.671	-1.63	-2.15	-2.59	-2.99	-1.26 (inactive)	0.597	-0.462	1.49 (inactive)	0.41	2.33 (inactive)	0.382 (inactive)	-0.22 (inactive)	1.93 (inactive)	2.69 (inactive)	-0.906 (inactive)	-0.871 (inactive)	-1.22	-0.0095
